# An excerpt weighted towards active compounds, which were near 3.1% of everything screened.
# PLK1 PBD inh – blocks phosphopeptide binding to human PLK1 polo-box domain | Potency, µM, for inactives: max response, negative = inhibition, hits mostly inhibitors | P53350 | AID 720504 | actives 2.8% (n = 360,000) | Plk1 PBD binding of FITC phosphopeptide, fluorescence polarization; further: potency means the concentration at half of the fitted maximal effect; series mostly up to about 57 µM; on the % scale 0 is the no-effect control and ±100 the full control effect; nearly all actives have a fitted effect of over 65% in size
# uPA generation – blocks generation of uPA at the cell surface | cell surface uPA generation assay, qHTS | AID 540303 | actives 0.31% (n = 330,000) | Potency, µM (series often up to 38.3 µM), for the others: at the highest dose activity change, negative = inhibition, actives largely listed as inhibitors; active means well fitted inhibition curve with a large enough effect; inconclusive means small, poorly fitted or top-dose-only effect; inactive means no such curve, though single readings can be large or run the other way; tested in mouse RAW 264.7 cells; further: potency means the concentration at half of the fitted maximal effect; on the % scale 0 is the no-effect control and ±100 the full control effect; nearly all actives have a fitted effect of over 55% in size
# TSHR antag – human thyrotropin receptor antagonism; activity change, negative = inhibition, % at 11.5 µM; AID 504810; TSHR-expressing cells, TSH-stimulated cAMP HTRF, 2 h; hits give low values; actives 0.2% (n = 330,000); P16473;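 active means activity change below a set negative limit, meaning inhibition stronger than a set level, cut at about -70% in these data; inconclusive means activity change between two set negative limits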; further: on the % scale 0 is the no-effect control and ±100 the full control effect
#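 Read-out is FRET at 665 nm (cryptate excitation 337 nm) from a cryptate-tagged anti-cAMP antibody, competed by cell cAMP against cAMP-d2. Compounds are tested on freshly harvested TSHR cells challenged with 4nM TSH (EC80) for 2 hours at 37 deg C.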
# TSG101-PTAP inh – blocks PTAP/TSG101 interaction to inhibit HIV-1 budding; Q99816; Fluorescence polarization, FITC-PTAP peptide / Tsg101 binding; Potency, µM (series often up to 115 µM), for inactives: at the highest dose activity change, negative = inhibition, usual class: inhibitors; 340,000 tested, under 10 active; active means well fitted inhibition curve with a large enough effect in the main read-out, with a control signal flat, not every such curve was filed as active; inconclusive means small, poorly fitted or top-dose-only effect, or effect the other way, or a change in a side signal; inactive means no such curve, though single readings can be large or run the other way; further: potency means the concentration at half of the fitted maximal effect; % of control where 0% means no effect
#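 Fluorescence polarization binding of Tsg101 binding domain (10 uM final) to FITC-labeled PTAP peptide (50 nM final) in HEPES pH 7.5 buffer with NaCl, Tween 20, EDTA, TCEP. Compounds added before peptide; binding 20 min at RT.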
# VDR inh – blocks the human vitamin D receptor; VDR-SRC2-3 peptide fluorescence polarization, 2 h; Potency, µM, inactives show max response, negative = inhibition, hits mostly inhibitors; actives 0.93% (n = 400,000); further: potency means the concentration at half of the fitted maximal effect; on the % scale 0 is the no-effect control and ±100 the full control effect
# Target sequence (P11473 whole entry, looked up): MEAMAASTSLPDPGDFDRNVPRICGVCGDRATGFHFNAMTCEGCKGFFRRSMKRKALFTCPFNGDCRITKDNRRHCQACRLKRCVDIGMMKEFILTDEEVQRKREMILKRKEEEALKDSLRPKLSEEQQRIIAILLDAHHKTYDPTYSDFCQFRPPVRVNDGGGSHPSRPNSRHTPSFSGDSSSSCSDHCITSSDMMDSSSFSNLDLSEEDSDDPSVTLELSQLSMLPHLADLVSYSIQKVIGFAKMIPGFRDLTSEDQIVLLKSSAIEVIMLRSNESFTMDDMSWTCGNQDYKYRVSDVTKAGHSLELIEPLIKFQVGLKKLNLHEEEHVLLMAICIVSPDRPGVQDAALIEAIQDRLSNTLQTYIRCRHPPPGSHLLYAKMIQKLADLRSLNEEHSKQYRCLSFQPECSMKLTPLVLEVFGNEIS
#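 Two reagent solutions held at 4 deg C in the dark were dispensed, compounds pinned at 23 nl, and the mixture incubated 2 h at room temperature. Read-out: fluorescence polarization of VDR–SRC2-3 peptide binding.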
# * hit, by the source's call; u = inconclusive; x = no result given. Unless noted, the call rests on the fitted dose curve; in most records, active means well fitted curve in the direction sought with a large enough effect; inconclusive means small, poorly fitted or top-dose-only effect, or another doubt; inactive means no such curve, though single readings can be large; an effect the other way counts as inactive or inconclusive.
SMILES,PLK1 PBD inh,uPA generation,TSHR antag,TSG101-PTAP inh,VDR inh
CCOc1cc(/C=N/N=C2/NC(=O)C(CC(=O)O)S2)ccc1OCc1ccc(Cl)cc1Cl (centres undefined),27µM*,-9%,-3,-9%,5%
CCn1cc(CNC(=O)c2cc(-c3ccc(C)cc3)nc3ccc(Br)cc23)c(C)n1,x,x,x,x,-13%
Cc1cc(C)c(OCCN2CCOCC2)c(Cl)c1,-4%,0%,-1,-3%,-9%
COc1cccc(C(=O)NN/C(C)=C/C(=O)C(F)(F)C(F)(F)C(F)(F)F)c1,27µM*,-6%,9,1%,u
CC1(C(=O)Nc2cccc(Oc3ccccc3)c2)CCN1Cc1cc2ccccc2o1 (centres undefined),-1%,x,x,x,x
CCc1ccc(NC(=O)CSc2nc(-c3cccc(OC)c3)nc3c2Cc2c(CO)cnc(C)c2O3)cc1,x,x,x,x,-3%
COc1cccc(C(=O)NNC(=O)Cc2ccc(Cl)cc2)c1,1%,3%,-5,-1%,6%
O=C(c1ccc2c(=O)n3c(nc2c1)CCCCC3)N1CCN(c2cccc(Cl)c2)CC1,1%,3%,-11,-3%,8%
CC(CCc1ccccc1)NS(=O)(=O)c1ccc(Cl)c(C(=O)O)c1 (centres undefined),24µM*,x,-3,-1%,u
COc1ccc(C(=O)c2ncc(C(F)(F)F)cc2Cl)cc1,24µM*,6%,0,1%,u
CC(C)(C)OC(=O)NCCCCCc1cn([C@@H](CO)C(=O)NCCCCCCCCCCC(=O)N2CCN(C(=O)OC(C)(C)C)CC2)nn1,-5%,11µM*,-95*,-9%,-8%
O=C(CCSCc1cnn(-c2ccccc2)c1-n1cccc1)NCc1ccc(Cl)cc1,x,x,x,x,3%
CCCOCC1CC2(SC(=Nc3ccc(C)cc3)NC2=O)C(=O)O1 (centres undefined),27µM*,3%,11,2%,5%
Cc1nc2c(C(=O)NCc3ccccc3Cl)c[nH]n2c(=O)c1Cl,30µM*,-7%,-1,-9%,-16%
Cc1ccc(C)c(Cn2c(O)c(N=NC(=S)Nc3ccccc3F)c3ccccc32)c1,24µM*,-4%,5,-6%,u
CCOc1cc(C(=O)O)cc(Cl)c1OC,1%,3%,2,-11%,5%
COc1ccc(C(=O)n2cnnc2N)cc1,-6%,2%,-6,0%,-18%
CO/N=C(\C(=O)N[C@@H]1C(=O)N2C(C(=O)O)=C(COC(N)=O)CS[C@@H]12)c1ccco1,x,x,x,x,6%
O=C(CSc1nc2c([nH]c3ccccc32)c(=O)n1-c1cccc(Cl)c1)N1CCCC1,x,x,x,x,15%
O=S(=O)(Nc1ccc(Cl)cc1)c1ccc(N2CCOCC2)c(NC(=S)NC2CC2)c1,8.4µM*,-4%,-1,-6%,79µM*
c1ccc(CSc2ccc3nnc(-c4ccccn4)n3n2)cc1,-4%,-2%,-11,-1%,-4%
Cc1cccc(N2CCN(C(=O)C(C)C)CC2)c1C,30µM*,-4%,-2,-1%,-6%
COc1ccc2c(c1)c(CC(=O)NCc1ccc3c(c1)OCO3)c(C)n2C(=O)c1ccc(Cl)cc1,x,x,x,x,1%
COc1ccc(-c2cc(C(F)(F)F)nc(S(=O)(=O)CCCC(=O)Nc3cccc(O)c3)n2)cc1OC,-26%,-1%,-15,2%,u
O=C(NC(=S)Nc1ccc(N2CCCCC2)cc1)c1ccc2c(c1)OCCO2,-1%,3%,-22,-2%,-19%
SMILES,PLK1 PBD inh,uPA generation,TSHR antag,TSG101-PTAP inh,VDR inh
O=C(Nc1cccc(C(=O)N2CCCc3ccccc32)c1)c1ccccc1,4%,-11%,-15,1%,-5%
CCCCOc1ccc(Cc2n[nH]c(=S)n2N)cc1,3.8µM*,-10%,10,1%,50µM*
COc1ccc(S(N)(=O)=O)cc1N(C)S(=O)(=O)c1ccccc1,27µM*,-3%,-6,-3%,u
NC(=O)c1c(NC(=O)C2CCCO2)sc2c1CCC2 (centres undefined),-4%,x,-4,-9%,-6%
COc1ccc(-c2oc3ccccc3c(=O)c2OCC(=O)O)cc1,12µM*,-1%,-10,-4%,-22%
CC(C)c1ccc(Nc2nnns2)cc1,27µM*,-5%,-6,-2%,79µM*
COc1ccc(CC(=O)Oc2ccc(C)cc2Br)cc1OC,-2%,-5%,-25,-7%,12%
NCC1OC(O[C@H]2[C@H](O)[C@@H](OC3C(O)C(N)CC(N)C3OC3OC(CO)C(O)C(O)C3N)O[C@@H]2CO)C(N)C(O)C1O (some centres undefined),x,x,-8,x,-1%
Cc1ccc(S(=O)(=O)NCCCCCC(=O)Nc2ccccc2C)cc1,0%,-1%,-8,-5%,4%
C[C@H]1C=C2C=C[C@H](C)[C@H](CC[C@@H]3C[C@@H](O)CC(=O)O3)[C@H]2[C@@H](OC(=O)[C@@H](C)CCO)C1,x,x,x,x,-27%
CN(C)C(=C(C#N)C#N)N1CCN(c2ccc(Cl)cc2)CC1,30µM*,-1%,-3,-1%,-7%
COc1ccc(C2NC(=O)N(C)C3=C2C(=O)N(c2ccc(Br)cc2)C3)cc1 (centres undefined),x,x,x,x,7%
Cc1ccc(N2C(=O)[C@@H]3[C@H](C2=O)[C@H]2C=CC=NN2[C@@H]3C(=O)Nc2ccc(Cl)cc2)cc1,u,6%,-3,0%,-20%
O=C1C2C3C=CC(C3=C(c3ccccc3)c3ccccc3)C2C(=O)N1Cc1ccccc1 (centres undefined),67µM*,9%,-9,-1%,-5%
O=C(CSc1nnc2scc(-c3ccc(Cl)cc3)n12)Nc1ccccc1F,x,x,x,x,7%
c1cncc(-c2nnc(-c3cccnc3)nn2)c1,6.7µM*,-15%,-5,-1%,-50%
Cc1cc(/C=C2/NC(=O)NC2=O)c(C)n1-c1ccc(C#N)cc1,19µM*,0%,9,0%,u
NC(CSS(=O)(=O)O)=NCCC12CC3CC(CC(O)(C3)C1)C2,12µM*,-1%,0,1%,40µM*
Cc1[nH]c2ccc(Br)cc2c(=S)c1C/C=C/Cl,24µM*,-14%,-6,-3%,u
CCOC(=O)N1CCN(C(=O)CSc2ccccc2)CC1,15µM*,-3%,5,-7%,-9%
CNCc1ccccc1Sc1cccc(O)c1,-5%,-2%,-3,-1%,11%
CN1CCN(CC(=O)c2cc(C(C)(C)C)c(O)c(C(C)(C)C)c2)CC1,-25%,-5%,-14,0%,71µM*
Cc1cccc(Nc2n[nH]c(=S)s2)c1C,30µM*,3%,-2,-5%,-78%
O=C(CCS(=O)(=O)c1cccs1)Nc1ccc(C(=O)Nc2ccccc2F)cc1,x,x,x,x,-11%

# Screens as filed in PubChem.
